Results reported in PubChem BioAssay AID1347416 (National Center for Advancing Translational Sciences (NCATS), 2020).
Hit rate of the full screen: of about 4,100 compounds, about 1,600 (39%) were called active. Another 25% or so got no clear call; they are omitted. Calls come from the whole dose curve; as a rule, active = well fitted inhibition curve with a large enough effect; inconclusive = small, poorly fitted or top-dose-only effect; inactive = no such curve, though single readings can be large or run the other way. The list shows a part of the results.

Test: qHTS Validation assay for Inhibitors of Plasmodium falciparum Dd2 growth in vitro; note: nearly all actives have a fitted effect of over 70% in size
Settings: P. falciparum Dd2 in RBCs, SYBR Green growth, 72 h; series mostly up to 28.7 µM
Procedure, shortened: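 P. falciparum Dd2-infected red blood cells (2.5% hematocrit, 0.3% parasitemia) grown 72 h at 37 °C under 5% O2 with compounds in a titration, 29 uM to 0.5 nM final. Growth read as SYBR Green-1 fluorescence after ~16 h lysis; artesunate 300 nM as positive control.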
Potency is the fitted concentration of half-maximal effect.

Structure (SMILES)	Potency
COc1cc2ccccc2cc1C(=O)N1CCCC(C(F)(F)F)C1 (stereo unspecified)	5.31 µM (active)
O=C(NC1CCCc2c1[nH]c1ccccc21)c1ccccc1 (stereo unspecified)	inactive
Cc1ccc(O)c([C@H](CCN(C(C)C)C(C)C)c2ccccc2)c1	4.22 µM (active)
c1ccc(-c2ccc3ncc(Nc4cccnc4)n3n2)cc1	4.85 µM (active)
O=S(=O)(c1ccc(F)cc1)N1CCN(C(=S)NCC2CCCO2)CC1 (stereo unspecified)	6.68 µM (active)
CCOC(=O)Cn1c(=NC(=O)C2CC2)sc2c(C)cc(C)cc21	inactive
Cc1oc2c(CN3CCCCC3)c(O)ccc2c(=O)c1-c1ccc(Cl)cc1	5.31 µM (active)
CCC(C)NC(=O)N1CC(c2nc(CCOCC3CCOCC3)no2)C1 (stereo unspecified)	inactive
COc1ccc2nc(C)cc(NCc3cccc(C(F)(F)F)c3)c2c1	2.11 µM (active)
O=C1NC(=S)S/C1=C\C=C\c1ccc([N+](=O)[O-])o1	5.31 µM (active)
O=C(Nc1cc(Cl)ccc1O)c1cc2nc(-c3ccc4c(c3)OCO4)cc(C(F)(F)F)n2n1	2.66 µM (active)
O=C(c1ccc(F)cc1)N1CCC(c2nn(Cc3ccccc3)c(=O)[nH]2)CC1	inactive
COCCO[C@H]1C(=O)N(C2CCN(C(=O)COc3ccccc3)CC2)[C@H]1c1ccncc1	inactive
COc1ccccc1N1CCN(C(c2cc3ccc(C)cc3[nH]c2=O)c2nnnn2C2CCCC2)CC1 (stereo unspecified)	7.5 µM (active)
Cc1cc(Nc2ccccc2)nc2cc(O)ccc12	0.422 µM (active)
O=C(c1cc(NC(=O)C23CC4CC(CC(C4)C2)C3)cc(NC(=O)C23CC4CC(CC(C4)C2)C3)c1)N1CCCCC1	5.96 µM (active)
COc1ccc(C(=O)N2CCC3(CC2)CC(O)CCO3)c(OC)c1 (stereo unspecified)	inactive
Cc1ccc(C)c(N2CCN(CCCNC(=O)c3cnn(-c4cccc(Cl)c4)c3C3CCN(C(=O)OC(C)(C)C)CC3)CC2)c1	8.41 µM (active)
CCCc1noc(-c2ccn3c(CNC(=O)c4ccc5ccccc5n4)nnc3c2)n1	inactive
O=C(NCCN1CCCCCC1)C1CCCN1S(=O)(=O)c1cccc2nsnc12 (stereo unspecified)	inactive
CC1Cn2c(nnc2-c2cc3ccccc3cc2O)S1 (stereo unspecified)	4.73 µM (active)
Cc1cccc(Cn2nnc(C(=O)Nc3cc(C)ccc3C)c2N)c1	inactive
CN(Cc1ccccc1)Cc1cc(C[C@@H]2CC[C@H](O)[C@@H](CNCc3ccccc3)O2)no1	4.73 µM (active)
CCCCNC(=O)c1onc(CSc2nc3ccccc3[nH]2)c1C(=O)NCCCC	5.31 µM (active)

Structure (SMILES)	Potency
CSc1cccc(Nc2nc3c(S(=O)(=O)c4ccccc4)nnn3c3ccc(Cl)cc23)c1	1.88 µM (active)
CCOc1ccc(CCNC(=O)c2ccc3c(c2)N(Cc2ccccc2F)C(=O)c2ccccc2S3=O)cc1OCC (stereo unspecified)	10.6 µM (active)
COc1ccc(NC(=O)c2c(C)oc3ccc(O)c(CN4CCCCCC4)c23)cc1Cl	1.88 µM (active)
COc1ccc(NC(=O)c2c(C)oc3ccc(O)c(CN4CCN(Cc5ccccc5)CC4)c23)cc1	2.66 µM (active)
N#Cc1cc(C#N)c(N2CCN(c3cccc(Cl)n3)CC2)nc1N	3.35 µM (active)
CCN(C(=O)c1cc2cc(Br)cc(OC)c2oc1=O)c1ccccc1	inactive
Cc1cn2nc(C(=O)NCc3ccccc3F)cc2c(N(C)Cc2ccccc2)n1	inactive
COc1ccc([C@@H]2CN(C(=O)CCc3c(C)noc3C)C[C@H]2N(C)C)cc1	inactive
CC(=O)NCCc1ncc(C)n1C1CCCCCC1	inactive
COCC(=O)Nc1ccc2c(c1)OCC(=O)N2Cc1ccc(C)cc1	inactive
CC(NC(=O)Cn1c(-c2cccs2)cc2cc(F)ccc21)c1ccccc1 (stereo unspecified)	2.66 µM (active)
O=C(NCc1ccco1)C1CN(S(=O)(=O)c2ccccc2)CC12CCCCC2 (stereo unspecified)	inactive
COc1ccc(C)cc1NC(=O)N1c2ccccc2CC1c1nc(C2CC2)no1 (stereo unspecified)	inactive
CC1(CNc2ccccc2)COc2ccc(C(=O)NCc3ccc(F)cc3)cc2N1 (stereo unspecified)	inactive
COc1cccc(Nc2ccc3c(n2)C(C)(C(=O)NC2CCN(C)CC2)CN(C)C3)c1 (stereo unspecified)	17.2 µM (active)
CCC1(O)CCCN(c2ncc(C(C)(C)C(=O)O)c(N3CCOCC3)n2)C1 (stereo unspecified)	inactive
CCOC(=O)c1c(C)oc2nc(C)nc(Nc3ccc(CC)cc3)c12	7.5 µM (active)
CC(C)CC(NC(=O)C(NC(=O)OC(C)(C)C)C(C)C)C(=O)NC(CCC(=O)OCc1ccccc1)C(N)=O (stereo unspecified)	8.41 µM (active)
Cc1ccc(Oc2c(CCC(=O)NC(C)C)c(C)nn2-c2ccccc2)cc1	inactive
COc1ncc(-c2cc3c(nc2OC)nc(CC2CC2)n3C)cn1	inactive
CCOC(=O)c1cccc(NC(=O)Cn2ncc3c4ccccc4n(Cc4ccccc4)c3c2=O)c1	inactive
O=C1C(c2ccc(C(F)(F)F)cc2)=C(Nc2ccc(Cl)cc2)c2ccccc21	1.5 µM (active)
COc1ccc(OC)c(-n2nnc(-c3nc(-c4cc(OC)c(OC)c(OC)c4)no3)c2C)c1	inactive
CC(C)N1C(=O)C(CC(=O)N(C)Cc2cccnc2)=C2CCCCC21 (stereo unspecified)	inactive

Structure (SMILES)	Potency
CCCCN1C(=O)c2[nH]nc(-c3ccccc3O)c2C1c1ccc(OCc2ccccc2)cc1 (stereo unspecified)	5.96 µM (active)
Cc1ccccc1NC(=O)c1c(NC(=O)c2cccs2)sc2c1CCC(C)C2 (stereo unspecified)	inactive
COc1cccc(C(=O)N2CCC(N3C[C@H](O)C[C@H]3C(=O)N3CC=C(c4ccccc4)CC3)CC2)c1	9.44 µM (active)
Cc1cccc(CC(=O)N2CCC3(CC2)CC(O)CCO3)c1 (stereo unspecified)	inactive
O=C(NC1CC1)C1COC2(CCN(C(=O)c3ccc(F)cc3)CC2)N1C(=O)c1cccc(F)c1 (stereo unspecified)	inactive
CCc1ccc(Oc2c(C(F)(F)F)oc3c(CN4CCN(CC)CC4)c(O)ccc3c2=O)cc1	0.376 µM (active)
CCCCC(O)(c1ccc(CC)cc1)C(CN1CCOCC1)c1ccccc1 (stereo unspecified)	4.73 µM (active)
CCCCN(CC)CCCNC(=O)c1ccc2c(c1)N(Cc1ccc(C)cc1)C(=O)c1ccccc1S2	1.88 µM (active)
CC(C)CCN(CCC(C)C)CC(O)Cn1c2ccccc2c(=O)c2ccccc21 (stereo unspecified)	1.88 µM (active)
CC(=O)Oc1c(-c2ccc(NC(=O)CC(C)C)cc2)c(-c2ccc(F)cc2)nn1-c1ccc(F)cc1	13.3 µM (active)
COc1cccc(-c2nc(-c3c(C)noc3C)cc3c2cc(C)n3CCN(C)C)c1	17.2 µM (active)
Cc1ccc(C(=O)N2CCN(c3nnc4c(Cl)cccn34)CC2)cc1F	inactive
Cc1ccc(NC(=O)c2cc3n(n2)CC(c2ccc(Cl)cc2)OC3)cc1 (stereo unspecified)	inactive
Cc1ccc(OCc2nc(C3CN(C(=O)c4ccc5nc[nH]c5c4)C3)no2)cc1	inactive
CCOC(=O)c1c(CN(CC)CC)n(C)c2cc(Br)c(O)cc12	9.44 µM (active)
Cc1cc(NC2C3CC4CC(C3)CC2C4)n2nnnc2n1 (stereo unspecified)	inactive
CCCNC(=O)N1CCC(N2C(=O)[C@H](OCCOC)[C@@H]2c2ccncc2)CC1	inactive
Cc1cn2nc(C(=O)NCc3ccccc3Cl)cc2c(=O)[nH]1	inactive
Cn1c(=S)[nH]c2sc3c(c2c1=O)CCC(C(C)(C)C)C3 (stereo unspecified)	5.31 µM (active)
CCOc1ccc2[nH]c3c(NCCN(C)C)ncnc3c2c1	16.8 µM (active)
O=C(O)c1ccc(N/N=C/c2cn(-c3ccccc3)nc2-c2cccs2)cc1	2.66 µM (active)
COc1ccc(-n2nc(C(=O)NCCc3ccc(OC)c(OC)c3)c3c4ccccc4n(C)c3c2=O)cc1Cl	2.99 µM (active)
CC(=O)c1cccc(NC(=O)[C@H]2O[C@@H]3OC(C)(C)O[C@@H]3[C@H]3OC(C)(C)O[C@H]32)c1	inactive
CCN(c1ccccc1)S(=O)(=O)c1cc(Br)cc2c1N(C(=O)C1CC1)CC2	2.99 µM (active)

Structure (SMILES)	Potency
CCN(CC)CCOC(=O)c1ccc(NC(=O)c2cc3c(=O)n(CC)c4ccccc4c3s2)cc1	2.66 µM (active)
Fc1ccc(Oc2nc(-c3ccccn3)nc3ccccc23)cc1	13.3 µM (active)
CC(C)c1noc(-c2cccn3c(CNC(=O)c4cccc(Cl)c4)nnc23)n1	inactive
CO[C@H]1C(=O)N(C2CCN(S(=O)(=O)c3cccnc3)CC2)[C@H]1c1ccncc1	inactive
N#Cc1c(N2CCN(c3ccc(F)cc3)CC2)nc(N)c2c(N)nc3c(c12)CC(=O)N3C1CC1	0.668 µM (active)
COc1ccc(CN2C(=O)C(NC(=O)c3ccccc3C)(C(F)(F)F)N=C2c2ccccc2)cc1 (stereo unspecified)	inactive
C#CCNC(=O)C[C@@H]1c2nc(NC(=O)OCC=C)sc2C[C@@H]2[C@](C)(CO)[C@H](O)CC[C@]21C	15 µM (active)
Cc1ccc(C)c(N=Nc2nc3ccccc3n2C)c1	0.299 µM (active)
COc1ccccc1N1CCN([C@H]2[C@@H]3OC[C@@H](O3)[C@@H](N(CC3CC3)CC3CC3)[C@@H]2O)CC1	inactive
CCOC(=O)c1c(C)[nH]c(C(=O)CSc2nnc(C3CC3)n2N)c1C	1.5 µM (active)
CCc1ccc(N=C2NC(=O)CC(C(=O)Nc3ccc(OC)cc3)S2)cc1 (stereo unspecified)	inactive
COc1cccc(-c2cc(C(=O)Nc3cc(Cl)ccc3O)on2)c1	4.73 µM (active)
CC(C)OC(=O)c1cccc(NC(=O)Cn2nnc3sc4c(c3c2=O)CCCC4)c1	inactive
CC(=O)N1CCc2c(sc3c2c(=O)n(Cc2ccccc2)c(=O)n3CC(=O)NCC2CCCO2)C1 (stereo unspecified)	inactive
COc1cc(C)ccc1OCCSc1nc2ccc(NC(=O)c3ccc(F)cc3)cc2s1	10.6 µM (active)
Cc1cc(C(=O)CN2C(=O)NC(c3ccccc3)(c3ccccc3)C2=O)c(C)n1Cc1ccco1	8.41 µM (active)
O=C1NCc2ccccc2CC12CCCN(Cc1ccccc1)C2 (stereo unspecified)	inactive
O=C1c2cc(N3CCOCC3)nc(-c3ccccc3)c2CN1Cc1ccccc1	21.7 µM (active)
CC(C)(C)c1ccc(C(=O)N2CCN(Cc3cc(=O)n4nc(-c5ccccc5F)sc4n3)CC2)cc1	inactive
CCC(C)(C)n1nnnc1C(c1cc2cccc(C)c2[nH]c1=O)N1CCN(C(=O)c2ccco2)CC1 (stereo unspecified)	6.68 µM (active)
CC(=O)N1C[C@@H]2CCCN3CCC[C@@H]([C@H]23)[C@H]1CCCC(=O)Nc1ccccc1	inactive
O=C(OCc1ccccc1)N1CCC2(CC1)C(=NC1CCCCC1)NC(=O)N2c1cccnc1	inactive
COc1cc(OC)c(C(=O)N2CCCC2)cc1OC	inactive
Cn1c2c(c(=O)n(C)c1=O)C(c1cc(Br)ccc1F)CC(=O)N2 (stereo unspecified)	inactive
